The record followed here is PubChem BioAssay (NCI).

Holding throughout (test): NCI-60 one-dose screen, 48 h (100 = growth as untreated, 0 = no growth, -100 = all killed)
Common to all, as to details: 10 µM unless noted

Test [1] has as its system SK-MEL-2 melanoma.
Test [2] relates to EKVX NSCLC.
Test [3] deals with SN12C renal.
In test [4] the test system is UO-31 renal.
In test [5] the test system is TK-10 renal.
For test [6], the system named is ACHN renal.
Test [7] relates to CAKI-1 renal.
Test [8] relates to A498 renal.
Test [9] concerns CCRF-CEM leukemia.
Test [10] has as its system MOLT-4 leukemia.
The test system of test [11] is RPMI-8226 leukemia.
Test [12] relates to OVCAR-8 ovarian.
In test [13] the test system is OVCAR-5 ovarian.
Test [14] has as its system OVCAR-4 ovarian.
For test [15], the system named is SK-OV-3 ovarian.
The test system of test [16] is IGROV1 ovarian.
Test [17] has as its system OVCAR-3 ovarian.
In test [18] the test system is HS 578T breast.
For test [19], the system named is NCI/ADR-RES ovarian.

This is part of a sample that, as a whole, favours compounds with a hit. Of some 83,000 tested, about 20% had one in any assay.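 Cell lines were cultured in 96-well plates, exposed to a single compound concentration, and assessed for percent growth 48 hours later.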 Unmarked numbers belong to inactive results. Activity calls are given as the source filed them. The calls were made as follows: active = growth percent below 10; inactive = the rest.

As for `CCCCCCCCCCCCCCCCCC1=NCCN1CCOC1=C(Cl)C(=O)c2ccccc2C1=O`, the growth was 85.3% in test [1]; 86.7% in test [2]; 78.9% in [3]; 42.6% in test [4]; 78.9% in [5]; 30.2% in test [6]. Besides, the growth in [7] was 8.77% (active); in test [8] it was 99.7%; in test [9], 57%; in [10] it was 71.7%; in [11], 33.1%; in [12] it was 75%. For the same compound, the growth was 115% in [13]; -5.67% (active) in [14]; 99.9% in [15]; 67% in test [16]; 23.4% in test [17]; 90.1% in [18]. In addition, the growth in test [19] is 81.7%.
On to `Cc1ccc(Cl)cc1NC(=O)c1cc2ccccc2cc1O`, for which the growth is -12.3% (active) in [1]; 4.4% (active) in test [2]; -21.8% (active) in [3]; -8.04% (active) in test [4]; -1.32% (active) in test [5]; -15% (active) in test [6]. Moreover, the growth was -16.8% (active) in [7]; -31.4% (active) in test [8]; -22.3% (active) in test [9]; -37.4% (active) in test [10]; -58.2% (active) in [11]; 7.85% (active) in test [12]. Besides, the growth in [13] is -5.91% (active); in test [14], 3.71% (active); in [16] it was -5.94% (active); in [17], -25.9% (active); in test [18] it was -21% (active); in test [19], -27.9% (active).
For `Cc1ccc(Nc2ccc(Nc3ccc(C)cc3)c3c2C(=O)c2cccc(O)c2C3=O)cc1`, the growth in test [1] was 65.5%; in test [2], 91.6%; in test [3] it was 98%; in test [4] it was 64.7%; in test [5] it was 137%; in [6], 91%. The growth in test [7] was 104%; in test [8] it was 116%; in [9], 93.2%; in test [10] it was 104%; in test [11] it was 88.7%; in [12], 97.8%. For the same compound, the growth in test [13] was 82.1%; in test [15] it was 87.5%; in test [16] it was -12.9% (active); in [17] it was 121%; in test [18], 99%; in [19], 99.8%.
`CCOP(=O)(OCC)C1CP(=O)(c2ccccc2)CC(C)=C1Cl` (stereo not given): the growth in test [1] is 102%; in [2] it was 107%; in test [3], 96%; in [4], 68.1%; in test [5], 77.1%; in test [6], 109%. For the same compound, the growth in test [7] was 108%; in test [8], 111%; in test [9], -90.6% (active); in test [10], 93%; in [11], 69.6%; in test [12], 85.7%. In addition, the growth was 97.8% in test [13]; 107% in test [14]; 127% in [15]; 104% in test [17]; 112% in test [18]; 93.5% in [19].
Take `COc1cc(/C=C/C(=O)N2CCN(C(=O)c3cc(OC)c(OC)c(OC)c3)CC2)ccc1OCCCN1C(=O)c2cccc3cccc(c23)C1=O`: the growth in test [1] is 49.3%; in [2], 114%; in [3], 93.7%; in test [4], 42.1%; in test [5], 97.5%; in test [6], 80.7%. The growth in test [7] was 72.9%; in test [8] it was 62.2%; in test [9] it was 27.1%; in test [10] it was 49.6%; in [11], 21.6%; in test [12], 50.6%. For the same compound, the growth in test [13] is 107%; in test [14], 77.9%; in [15], 121%; in test [17], 73.5%; in [18] it was 38.6%; in test [19], 68.9%.
Turning to `COc1ccc2c(c1)C(=O)/C(=C/c1ccc(OCC(=O)Nc3nccs3)cc1)O2`, the growth was 112% in test [1]; 32.7% in [2]; 48.2% in [3]; -80.8% (active) in [4]; 93.9% in [5]; 49% in [6]. Also, the growth in test [7] was -78.4% (active); in test [8] it was 99.7%; in [9], -73.8% (active); in test [10] it was -72.9% (active); in test [11], -53.8% (active); in [12] it was 19.1%. Besides, the growth in [13] was -31.5% (active); in test [14], 48.3%; in test [15] it was 37.9%; in test [17], -24.4% (active); in [18], 56.2%; in test [19], 56.9%.
Turning to `O=C(Nc1cccc2c(O)c(N=Nc3ccc(S(=O)(=O)Nc4nccs4)cc3)cc(N=Nc3ccc(S(=O)(=O)Nc4nccs4)cc3)c12)C(Cl)Cl`, the growth in [1] is 52.6%; in test [2], 90.5%; in test [3], 111%; in test [4], 68.3%; in [5], 122%; in [6], 57.4%. In addition, the growth was 76.8% in test [7]; 85% in test [8]; 72.5% in test [9]; 153% in test [10]; -10.9% (active) in test [11]; 59.1% in test [12]. Also, the growth in [13] is 112%; in test [14], 90.3%; in test [15] it was 107%; in [17], 35.9%; in test [18], 56.4%; in test [19], 101%.
As to `Cc1ccc2nc(C)c(-c3nnc(SCc4ccc(C#N)cc4)o3)n2c1`, the growth in test [1] was 101%; in test [2], 83.8%; in test [3], 92.9%; in test [4], 67%; in [5] it was 120%; in test [6], 88.4%. The growth in test [7] was 85.3%; in [8] it was 72%; in [9] it was 117%; in [10], 101%; in [11], 93.6%; in test [12], 108%. In addition, the growth was 107% in [13]; 95.8% in test [14]; 89.5% in test [16]; 109% in test [17]; 93.2% in test [18]; 90.6% in [19].
